“And” between values parts separate entries of the source, which are not always exact repeats. Identical values can stand only once. Results filed as inconclusive are left out. The source made the active and inactive calls. Rule for the calls: active = hit-call score of the fitted dose curve at least 0.9, where 1 is the maximum; inconclusive = response in the unintended direction; inactive = score below 0.9.
molecular target: human Serotonin, 5-Hydroxytryptamine Receptor 6 (5HT6), HTR6 (gene 3362) (UniProt P50406); assay: NVS_GPCR_h5HT6: NovaScreen (NVS) G Protein-Coupled Receptor Assay for human Serotonin, 5-Hydroxytryptamine Receptor 6 (5HT6) (AID 2283253)
Sequence (P50406 whole entry, looked up): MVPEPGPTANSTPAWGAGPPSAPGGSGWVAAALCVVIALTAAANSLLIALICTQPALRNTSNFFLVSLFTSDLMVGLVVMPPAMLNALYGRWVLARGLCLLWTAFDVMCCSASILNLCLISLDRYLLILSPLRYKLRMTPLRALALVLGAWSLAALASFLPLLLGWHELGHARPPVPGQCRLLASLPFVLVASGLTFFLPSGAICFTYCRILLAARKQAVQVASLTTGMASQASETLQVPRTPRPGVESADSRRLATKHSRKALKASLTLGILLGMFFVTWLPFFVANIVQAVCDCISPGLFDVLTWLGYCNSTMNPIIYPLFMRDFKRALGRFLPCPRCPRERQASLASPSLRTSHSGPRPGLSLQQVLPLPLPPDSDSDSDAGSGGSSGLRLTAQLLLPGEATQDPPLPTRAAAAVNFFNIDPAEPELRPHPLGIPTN
Protocol: NVS_GPCR_h5HT6 is a biochemical, single-readout assay that uses extracted gene-proteins from HEK293 in a cell-free assay. Measurements were taken 1 hour after chemical dosing in a 96-well plate.NVS_GPCR_h5HT6 is one of one assay component(s) measured or calculated from the NVS_GPCR_h5HT6 assay. It is designed to make measurements of radioligand binding, a form of binding reporter, as detected with scintillation counting signals by Filter-based radiodetection technology.Data from the assay component NVS_GPCR_h5HT6 was analyzed into 1 assay endpoint. This assay endpoint, NVS_GPCR_h5HT6, was analyzed in the positive analysis fitting direction relative to DMSO as the negative control and baseline of activity. Using a type of binding reporter, loss-of-signal activity can be used to understand changes in the binding as they relate to the gene HTR6. Furthermore, this assay endpoint can be referred to as a primary readout, because the performed assay has only produced 1 assay endpoint. To generalize the intended target to other relatable targets, this assay endpoint is annotated to the gpcr intended target family, where the subfamily is rhodopsin-like receptor.
Binding assays used specific radioligands (tritiated, iodinated) with non-radioactive competitive displacement ligands in agonist or antagonist protocols (as indicated) and various reference compounds and inhibitors to titrate specific binding to receptors and transporters. Most enzyme assays (CYPs, kinases, phosphatases, proteases, HDACs) used recombinant protein and specific substrates (fluorescence mostly, some colorimetric and radioactive) and inhibitors, followed by a biochemical separation of substrate and product. All assays for the biochemical HTS were initially run in duplicate at a single concentration (10 uM for CYP450 assays and 25 uM for all others). […] Each assay was run with positive and negative controls, and concurrent controls on every plate. The follow-up (secondary) screen tested active chemical-pairs in concentration series, as well as a few additional assays not tested in the primary screen, some selected negative inactives, and several cases re-run in the concentration series for confirmatory purposes.

AC50, active:
CN(C[C@@H](CC[N+]12CCC(C3CCCCC3)(CC1)CC2)c1ccc(Cl)c(Cl)c1)C(=O)c1cc(C(F)(F)F)cc(C(F)(F)F)c1 10.5 µM
O=c1[nH]sc2ccccc12 14.3 µM
Cc1cc2c(cc1C(F)(F)F)N(C(=O)Nc1ccc(Oc3cccnc3C)nc1)CC2 2.91 µM
CC[C@H](NC(=O)c1cc(F)ccc1NS(=O)(=O)c1cccc2cccnc12)c1ccccc1 1.31 µM
CN(C)c1ccc(C(=C2C=CC(=[N+](C)C)C=C2)c2ccc(N(C)C)cc2)cc1 13.9 µM
CCOC(=O)O[C@H](C)OC(=O)c1ccc2c(c1)cc(C(=O)NC1CCN(C(C)C)CC1)n2Cc1cc(-c2ccc(Cl)s2)on1 7.12 µM
CCN(CC)C(=O)c1cc(S(=O)(=O)Cc2ccccc2)c(N2CCC(c3ccccc3)CC2)cc1N(CC)CCN(C)C 0.971 µM
CN(C)C(=O)C1(N2CCCCC2)CCN(CC[C@@]2(c3ccc(Cl)c(Cl)c3)CN(C(=O)c3ccccc3)CCO2)CC1 23.6 µM
C[C@]12CC[C@@H]3c4ccc(O)cc4CC[C@H]3[C@@H]1CC[C@H]2O 25 µM
Cc1cc(F)ccc1-c1cc(N2CC[C@@H](O)[C@H]2CO)ncc1N(C)C(=O)C(C)(C)c1cc(C(F)(F)F)cc(C(F)(F)F)c1 11.7 µM
CC/C(=C(/CC)c1ccc(O)cc1)c1ccc(O)cc1 25 µM and 19.5 µM
NCc1cccc(C2CCN(C(=O)c3ccc(C#Cc4ccccc4F)o3)CC2)c1 8.69 µM

Source: PubChem BioAssay (EPA / NIEHS)
